Broadly, the AC50 is the midpoint of the concentration-response curve, whichever way the signal moves.

This note sets out measurements from PubChem BioAssay (EPA / NIEHS).

Read-out in experiment [1]: Cyclin Dependent Kinase Inhibitor 1A (CDKN1A), CDKN1A (gene 1026)
In words: LTEA_HepaRG_CDKN1A: Life Technologies and Expression Analysis (LTEA) Assay for Cyclin Dependent Kinase Inhibitor 1A (CDKN1A) using HepaRG (AID 2283450). Conditions: mRNA level, 48 h; actives raise or lower the signal. The procedure, abridged: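 Differentiated HepaRG cells in serum-free induction medium, exposed 48 h in duplicate to eight half-log concentrations up to 100 uM in 0.5% DMSO. mRNA measured by TaqMan qRT-PCR, normalized to ACTB, GAPDH, POLR2A; bidirectional fit versus DMSO.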

Read-out in experiment [2]: Cyclin D1 (CCND1), CCND1 (gene 595)
In words: LTEA_HepaRG_CCND1: Life Technologies and Expression Analysis (LTEA) Assay for Cyclin D1 (CCND1) using HepaRG (AID 2283451). As to conditions: mRNA level, 48 h; actives raise or lower the signal. The procedure, abridged: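 Differentiated HepaRG cells exposed 48 h in serum-free induction medium to eight half-log concentrations from 100 uM top, 0.5% DMSO, duplicates. CCND1 mRNA measured by Fluidigm TaqMan qRT-PCR, normalised to ACTB, GAPDH, POLR2A; bidirectional fit.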

Read-out in experiment [3]: catalase (CAT), CAT (gene 847)
Briefly: LTEA_HepaRG_CAT: Life Technologies and Expression Analysis (LTEA) Assay for catalase (CAT) using HepaRG (AID 2283452). Conditions: mRNA level, 48 h; actives raise or lower the signal. The method, boiled down: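 Differentiated HepaRG cells in serum-free induction medium were dosed 48 h in duplicate, eight half-log concentrations from 100 uM in 0.5% DMSO. Transcript measured by TaqMan qRT-PCR, normalised to ACTB/GAPDH/POLR2A, fitted bidirectionally against DMSO.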

Read-out in experiment [4]: flavin-containing dimethylaniline monooxygenases 3 (FMO3), FMO3 (gene 2328)
Briefly: LTEA_HepaRG_FMO3: Life Technologies and Expression Analysis (LTEA) Assay for flavin-containing dimethylaniline monooxygenases 3 (FMO3) using HepaRG (AID 2283453). As to conditions: mRNA level, 48 h; actives raise or lower the signal. The procedure, abridged: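 HepaRG, 48 h exposure, 8-pt half-log series from 100 uM, 0.5% DMSO vehicle, duplicates; FMO3 transcript by Fluidigm TaqMan qRT-PCR, housekeeping-normalized; gain/loss fit vs DMSO.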

Read-out in experiment [5]: Cytochrome P450 (CYP1A1), CYP1A1 (gene 1543)
Briefly: LTEA_HepaRG_CYP1A1: Life Technologies and Expression Analysis (LTEA) Assay for Cytochrome P450 (CYP1A1) using HepaRG (AID 2283454). Conditions: mRNA level, 48 h; actives raise or lower the signal. The procedure, abridged: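 Differentiated human HepaRG cells, after 48 h plating, exposed in duplicate for 48 h in serum-free induction medium to 8 half-log concentrations up to 100 uM in 0.5% DMSO. CYP1A1 mRNA by qRT-PCR, normalized to ACTB/GAPDH/POLR2A; bidirectional fit versus DMSO.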

Read-out in experiment [6]: CFLAR gene, CFLAR (gene 8837)
Briefly: LTEA_HepaRG_CFLAR: Life Technologies and Expression Analysis (LTEA) Assay for CFLAR gene using HepaRG (AID 2283455). Conditions: mRNA level, 48 h; actives raise or lower the signal. The method, boiled down: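 HepaRG cells were plated for 48 h, switched to serum-free induction medium, then exposed in duplicate for 48 h to 8 concentrations (top 100 uM, half-log steps, 0.5% DMSO). CFLAR mRNA was measured by qRT-PCR, normalized to ACTB, GAPDH and POLR2A.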

Read-out in experiment [7]: Forkhead box O1 (FOXO1), FOXO1 (gene 2308)
Briefly: LTEA_HepaRG_FOXO1: Life Technologies and Expression Analysis (LTEA) Assay for Forkhead box O1 (FOXO1) using HepaRG (AID 2283456). Conditions: mRNA level, 48 h; actives raise or lower the signal. The method, boiled down: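 Differentiated human HepaRG cells in serum-free induction medium were exposed in duplicate for 48 h to eight half-log concentrations (top 100 uM, 0.5% DMSO). FOXO1 mRNA was measured by TaqMan qRT-PCR, normalised to ACTB, GAPDH and POLR2A, and fitted bidirectionally against DMSO.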

Read-out in experiment [8]: growth arrest and DNA damage 45 (GADD45A), GADD45A (gene 1647)
In words: LTEA_HepaRG_GADD45A: Life Technologies and Expression Analysis (LTEA) Assay for growth arrest and DNA damage 45 (GADD45A) using HepaRG (AID 2283458). Conditions: mRNA level, 48 h; actives raise or lower the signal. The procedure, abridged:
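Differentiated HepaRG cells were exposed in duplicate for 48 h in serum-free induction medium to 8-point half-log concentrations up to 100 uM in 0.5% DMSO. GADD45A mRNA was measured by TaqMan qRT-PCR, normalized to ACTB, GAPDH and POLR2A, with bidirectional fitting versus DMSO.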

Read-out in experiment [9]: Forkhead box O3 (FOXO3), FOXO3 (gene 2309)
Briefly: LTEA_HepaRG_FOXO3: Life Technologies and Expression Analysis (LTEA) Assay for Forkhead box O3 (FOXO3) using HepaRG (AID 2283459). As to conditions: mRNA level, 48 h; actives raise or lower the signal. The method, boiled down:
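Differentiated human HepaRG cells in serum-free induction medium were exposed in duplicate for 48 h to eight half-log concentrations up to 100 uM in 0.5% DMSO. FOXO3 mRNA was quantified by qRT-PCR, normalized to ACTB, GAPDH and POLR2A, with bidirectional fitting versus DMSO.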

Read-out in experiment [10]: ABC Transporter (ABCB1), ABCB1 (gene 5243)
Briefly: LTEA_HepaRG_ABCB1: Life Technologies and Expression Analysis (LTEA) Assay for ABC Transporter (ABCB1) using HepaRG (AID 2283460). As to conditions: mRNA level, 48 h; actives raise or lower the signal. The method, boiled down:
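Differentiated human HepaRG cells, plated 48 h then switched to serum-free induction medium, were exposed in duplicate to eight half-log concentrations up to 100 uM in 0.5% DMSO for 48 h. ABCB1 mRNA was measured by TaqMan qRT-PCR, normalized to ACTB/GAPDH/POLR2A.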

Read-out in experiment [11]: growth arrest and DNA damage 45 (GADD45B), GADD45B (gene 4616)
Briefly: LTEA_HepaRG_GADD45B: Life Technologies and Expression Analysis (LTEA) Assay for growth arrest and DNA damage 45 (GADD45B) using HepaRG (AID 2283461). Conditions: mRNA level, 48 h; actives raise or lower the signal. The method, boiled down: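 Differentiated human HepaRG cells in serum-free induction medium exposed 48 h in duplicate to eight concentrations, top 100 uM, half-log steps, 0.5% DMSO. GADD45B mRNA by TaqMan qRT-PCR, normalized to ACTB, GAPDH, POLR2A; bidirectional fit versus DMSO.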

Read-out in experiment [12]: ABC Transporter (ABCC3), ABCC3 (gene 8714)
In words: LTEA_HepaRG_ABCC3: Life Technologies and Expression Analysis (LTEA) Assay for ABC Transporter (ABCC3) using HepaRG (AID 2283462). Conditions: mRNA level, 48 h; actives raise or lower the signal. The method, boiled down:
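Differentiated human HepaRG cells exposed 48 h in serum-free induction medium, 0.5% DMSO vehicle, 8-point half-log series to 100 uM in duplicate. ABCC3 mRNA by qRT-PCR, normalised to ACTB, GAPDH, POLR2A; bidirectional fit vs DMSO.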

Read-out in experiment [13]: ABC Transporter (ABCB11), ABCB11 (gene 8647)
In words: LTEA_HepaRG_ABCB11: Life Technologies and Expression Analysis (LTEA) Assay for ABC Transporter (ABCB11) using HepaRG (AID 2283463). Conditions: mRNA level, 48 h; actives raise or lower the signal. The method, boiled down:
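Differentiated human HepaRG cells were exposed for 48 h in serum-free induction medium to eight half-log concentrations up to 100 uM in 0.5% DMSO. ABCB11 mRNA was quantified by qRT-PCR, normalized to ACTB, GAPDH and POLR2A, and fitted bidirectionally versus DMSO.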

Read-out in experiment [14]: ABC Transporter (ABCC2), ABCC2 (gene 1244)
In words: LTEA_HepaRG_ABCC2: Life Technologies and Expression Analysis (LTEA) Assay for ABC Transporter (ABCC2) using HepaRG (AID 2283464). Conditions: mRNA level, 48 h; actives raise or lower the signal. The method, boiled down: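 Differentiated HepaRG cells in serum-free induction medium exposed 48 h to eight half-log concentrations up to 100 uM, 0.5% DMSO, in duplicate. ABCC2 mRNA measured by qRT-PCR (TaqMan, Fluidigm), normalized to ACTB, GAPDH and POLR2A. Fitted in both directions against DMSO.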

Read-out in experiment [15]: Broad substrate specificity ATP-binding cassette transporter ABCG2 (Homo sapiens) (UniProt Q9UNQ0)
In words: LTEA_HepaRG_ABCG2: Life Technologies and Expression Analysis (LTEA) Assay for ABC Transporter (ABCG2) using HepaRG (AID 2283465). Conditions: mRNA level, 48 h; actives raise or lower the signal. The procedure, abridged: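 Differentiated HepaRG cells in serum-free induction medium were exposed for 48 h, in duplicate, to eight half-log concentrations up to 100 uM in 0.5% DMSO. ABCG2 mRNA was measured by TaqMan qRT-PCR, normalized to ACTB, GAPDH and POLR2A, and fitted bidirectionally versus DMSO.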

Read-out in experiment [16]: ATP-citrate lyase (ACLY), ACLY (gene 47)
In words: LTEA_HepaRG_ACLY: Life Technologies and Expression Analysis (LTEA) Assay for ATP-citrate lyase (ACLY) using HepaRG (AID 2283466). Conditions: mRNA level, 48 h; actives raise or lower the signal. The method, boiled down:
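Differentiated human HepaRG cells in serum-free induction medium exposed 48 h, in duplicate, to eight half-log concentrations from 100 uM top in 0.5% DMSO; ACLY mRNA measured by qRT-PCR, normalized to ACTB, GAPDH, POLR2A, fitted bidirectionally versus DMSO.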

Read-out in experiment [17]: Alkaline Phosphatase, Placental (ALPP) gene, ALPP (gene 250)
In words: LTEA_HepaRG_ALPP: Life Technologies and Expression Analysis (LTEA) Assay for Alkaline Phosphatase, Placental (ALPP) gene using HepaRG (AID 2283468). As to conditions: mRNA level, 48 h; actives raise or lower the signal. The procedure, abridged: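 HepaRG cells plated 48 h, then exposed in duplicate for 48 h in serum-free induction medium to 8-point half-log series from 100 uM in 0.5% DMSO. ALPP mRNA by TaqMan qRT-PCR, normalized to ACTB/GAPDH/POLR2A; bidirectional fit versus DMSO.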

Experiment [18] can be described thus: CEETOX_H295R_TESTO: CeeTox H295R High-throughput Steroidogenesis Assay for Testosterone (TESTO) (AID 2283457). As to conditions: actives raise or lower the signal. The procedure, abridged: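 H295R adrenal cells, passage ≤10, exposed to chemicals for 48 h. Testosterone in medium measured by MTBE extraction and HPLC-MS/MS against a 7-point standard curve. Bidirectional fit versus DMSO; MTT viability checked in the same wells.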

Read-out in experiment [19]: Peroxisomal acyl-coenzyme A oxidase 1 (ACOX1) gene, ACOX1 (gene 51)
Briefly: LTEA_HepaRG_ACOX1: Life Technologies and Expression Analysis (LTEA) Assay for Peroxisomal acyl-coenzyme A oxidase 1 (ACOX1) gene using HepaRG (AID 2283467). As to conditions: mRNA level, 48 h; actives raise or lower the signal. The method, boiled down: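 Differentiated human HepaRG cells were exposed in duplicate for 48 h in serum-free induction medium to eight half-log concentrations up to 100 uM in 0.5% DMSO. ACOX1 mRNA was then quantified by TaqMan qRT-PCR, normalized to ACTB, GAPDH and POLR2A.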

Each structure is given as a SMILES string. Activity calls are given as the source filed them. How the source made its calls: active means hit-call score of the fitted dose curve at least 0.9, where 1 is the maximum; inactive means score below 0.9.

Chain of Broad substrate specificity ATP-binding cassette transporter ABCG2 (Homo sapiens) (Q9UNQ0 whole entry, looked up): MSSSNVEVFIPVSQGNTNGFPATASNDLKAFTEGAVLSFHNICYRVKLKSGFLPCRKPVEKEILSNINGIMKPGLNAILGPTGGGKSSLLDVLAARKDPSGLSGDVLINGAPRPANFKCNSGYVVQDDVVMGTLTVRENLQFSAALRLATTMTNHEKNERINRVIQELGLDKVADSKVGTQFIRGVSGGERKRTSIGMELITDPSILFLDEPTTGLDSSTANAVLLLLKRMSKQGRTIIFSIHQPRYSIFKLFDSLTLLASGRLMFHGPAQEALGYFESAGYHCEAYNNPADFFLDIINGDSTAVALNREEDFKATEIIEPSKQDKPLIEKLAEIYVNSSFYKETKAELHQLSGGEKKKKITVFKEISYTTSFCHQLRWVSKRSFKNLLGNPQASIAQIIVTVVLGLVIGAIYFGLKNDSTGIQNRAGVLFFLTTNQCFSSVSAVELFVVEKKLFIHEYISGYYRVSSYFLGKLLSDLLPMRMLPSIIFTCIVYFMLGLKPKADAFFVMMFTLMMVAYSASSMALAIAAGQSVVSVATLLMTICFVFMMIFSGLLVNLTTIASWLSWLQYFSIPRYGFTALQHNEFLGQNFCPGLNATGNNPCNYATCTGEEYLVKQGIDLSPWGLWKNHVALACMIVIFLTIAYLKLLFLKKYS

`CC(=O)S[C@H](C(=O)N[C@H]1Cc2ccccc2[C@H]2CCC[C@@H](C(=O)O)N2C1=O)C(C)C`: the outcome in experiment [1], in experiment [2], in experiment [3], in experiment [4], in experiment [5] and in experiment [6] was inactive. Besides, the result in experiment [7], in experiment [8], in experiment [9], in experiment [10], in experiment [11] and in [12] was inactive. Further, the outcome in experiment [13], in experiment [14], in experiment [15], in experiment [16] and in experiment [17] was inactive.

As for `O=C(Oc1ccccc1)c1cccc(C(=O)Oc2ccccc2)c1`, the call in [1], in experiment [2], in [3], in experiment [4], in experiment [6] and in experiment [7] was inactive. Also, the molecule was classed as inactive in experiment [18], in [8], in experiment [9], in experiment [10], in experiment [11] and in experiment [12]. Besides, the outcome in [13], in experiment [14], in experiment [15], in experiment [16], in experiment [19] and in experiment [17] was inactive. Besides, the AC50 in [5] was 67.7 µM (active).

Regarding `Cc1occc(=O)c1O`, the result in experiment [1], in [2], in [3], in experiment [4], in experiment [6] and in experiment [7] was inactive. In addition, the molecule was called inactive in [8], in experiment [9], in [10], in experiment [11], in experiment [12] and in experiment [13]. Also, the outcome in experiment [14], in experiment [15], in experiment [16] and in [17] was inactive.
